This is a sample that favours compounds with a hit; in the whole collection about 2.5% have one here.
Env fusion inh: inhibitors of HIV Env-mediated cell fusion; inhibition, % at 12.3 µM; 1.1% of 360,000 active; HeLa-JRFL Env/CEM21 cell fusion, luciferase;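 active = mean replicate inhibition score of at least 50 and every replicate individually at or above 50; inconclusive = only one of the two criteria met; inactive = mean below 50 and not all replicates reaching 50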;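 also: 0% = plate neutral controls and 100% = maraviroc near 300 nM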
PAX8 inh HTS: lowers PAX8-driven luciferase in RMG-I cells | RMG-I TPO-luciferase reporter, SteadyGlo, 24 h | 1.2% of 360,000 active | inhibition, % at 12.6 µM | AID 652154;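 active = mean replicate inhibition at least 60% with every replicate also reaching 60%; inconclusive = only one of the two criteria is met; inactive = mean below 60% and not all replicates reaching 60%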;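 also: luciferase light reporting Pax8 driven TPO promoter activity; plate controls were median of neutral control wells for no effect and mitoxantrone controls for full effect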
CFTR F508del cor: CFTR F508del correction in bronchial cells | CFBE cells, YFP halide quenching; stimulated with forskolin plus potentiator P3; % fluorescence drop versus neutral controls | activity (quench increase), % at 7.58 µM | 0.36% of 350,000 active;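 active = mean added fluorescence quench of at least 8% versus neutral control, with both replicates also reaching 8%; inconclusive = only one of the mean or replicate conditions met; inactive = mean below 8% and not both replicates reaching 8%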;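 also: cells transiently co-express mutant CFTR-F508del with the halide-sensitive YFP; corrector assay measuring rescue of mutant channel to the surface after 24 h compound exposure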
EWS-Fli inh: inhibitors of EWS/Fli oncoprotein transcriptional activity; A673 NR0B1-luciferase reporter, viability-normalised; inhibition, % at 12.6 µM; 0.67% of 350,000 active; AID 651661;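 active = mean inhibition of at least 50% after viability correction, with every replicate also passing that limit; inconclusive = mean reaches 50% but only one of two replicates passes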;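 also: firefly luciferase signal divided by Alamar Blue viability fluorescence both relative to DMSO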
FXN GAA850 act: increases GAA850 frataxin promoter reporter activity; activation, % at 6 µM; 0.56% of 360,000 active; AID 540364; HEK293 lucGAA850 FXN promoter luciferase reporter, 24 h; percent of 10 µM SAHA response;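 active = activation above the average of all compounds screened plus 3 SD, cutoff fixed separately per campaign, cut at about 7.5% in these data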;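 also: 0% = DMSO wells and 100% = 10 µM SAHA wells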
Active calls of the source: *; ? = inconclusive; / = no result given; [ ] = another dose, or the depositor's remark.

SMILES	Env fusion inh	PAX8 inh HTS	CFTR F508del cor	EWS-Fli inh	FXN GAA850 act
Cc1ccc(N2CCN(C3C(=O)Nc4ccccc4-n4nnnc43)CC2)cc1 (stereo not drawn)	-1	10	2	5	/
COc1ccc(/C=C(\C#N)c2nc3ccccc3[nH]2)cc1O	-93	-90	2	-120	5
Cc1ccc(N/C=C/C(=O)c2cccs2)cc1	-67	25	0	59*	-2
Cc1cccc(OCC(=O)N/N=C/c2cccn2C)c1	62*	-13	1	-5	0
C[C@@H]1CN([C@@H](C)CO)C(=O)Cc2cc(NC(=O)Nc3ccc(C(F)(F)F)cc3)ccc2O[C@H]1CN(C)C(=O)NC1CCCCC1	-34[16.7 µM]	80*	4	39	/
Clc1ccccc1OCc1nnc(-c2ccccc2Br)o1	/	/	/	/	3
CN1C(=O)c2cc(NC(=O)C3CCOCC3)ccc2OC[C@H]2O[C@H](CC(=O)NCC3CCCCC3)CC[C@H]21	10[16.7 µM]	-6	/	0	/
Cc1ccc(S(=O)(=O)N[C@@H]2C=C[C@H](CC(=O)NCc3ccncn3)O[C@@H]2CO)cc1	-4[16.7 µM]	0	2	0	/
CS(=O)(=O)N(Cc1cccc(CN(C(C(=O)O)c2ccccc2)S(C)(=O)=O)c1)C(C(=O)O)c1ccccc1 (stereo not drawn)	21	-12	-3	-1	-1
C[C@@H]1CCCCO[C@H](CN(C)Cc2ccccc2)[C@@H](C)CN([C@@H](C)CO)C(=O)c2cc(NC(=O)Nc3ccc(C(F)(F)F)cc3)ccc2O1	88*[16.7 µM]	119*	1	?	/
Cc1ccc(C(=O)N2CCCCC2)cc1NC1=C(Cl)C(=O)N(Cc2ccccc2)C1=O	-51	72*	0	15	2
COc1ccccc1-c1nc(SCC(=O)Nc2ccccc2F)n[nH]1	70*	28	-2	46	0
COc1cccc(-c2ccc(C3[C@H]4CNC[C@@H]3N4Cc3cc(F)ccc3F)cc2)c1 (stereo partly drawn)	/	/	0	4	/
Cn1c(CN2CCCC2)nc2cc(NS(=O)(=O)c3ccc(Cl)cc3)ccc21	/	/	/	/	-4
COc1ccc([C@@]23Oc4cc(OC)cc(OC)c4[C@]2(O)[C@H](O)[C@H](C(=O)N(C)C)[C@H]3c2ccccc2)cc1	8	87*	-9	23	-14
COc1ccc2c(C)nc(Nc3nc(C)c(C)c(=O)[nH]3)nc2c1	66*	-88	/	/	-17
CCCCC1(CC(=O)OC)C(=O)N(c2ccccc2)N(c2ccccc2)C1=O	/	/	/	/	2
C[C@H]1CN([C@@H](C)CO)C(=O)c2cccc(NC(=O)CCCCCC(=O)Nc3ccccc3N)c2O[C@H]1CN(C)CC1CCCCC1	/	-15	0	-3	/
CCCNC(=O)N(C)C[C@H]1Oc2cc(-c3ccc(C)cc3)ccc2S(=O)(=O)N([C@@H](C)CO)C[C@H]1C	-18[16.7 µM]	/	0	3	/
O=c1cc(-c2ccccc2Cl)oc2c([N+](=O)[O-])c(O)cc(O)c12	65*	-100	-1	-13	-4
COCCNC(=O)C1CCN(C(=O)c2cc3sccc3n2Cc2ccc(F)cc2)CC1	36	-7	2	9	0
O=C(C[C@@H]1CC[C@@H]2[C@H](COC[C@@H](O)CN2C(=O)Nc2ccc(C(F)(F)F)cc2)O1)NC1Cc2ccccc2C1	5[16.7 µM]	88*	-1	31	/
C[C@H]1CN([C@@H](C)CO)C(=O)Cc2cc(NC(=O)Nc3ccc(C(F)(F)F)cc3)ccc2O[C@H]1CN(C)S(=O)(=O)c1ccc(F)cc1	-4[16.7 µM]	40	7	54*	/
Cc1cc(OCc2cc(C(=O)N3CCC(Oc4cccnc4)CC3)no2)cc(C)c1Cl	67*	15	2	/	0
O=C(N/N=C/c1cccs1)c1cc(C2CC2)nc2ccccc12	/	28	12*	47	-3
SMILES	Env fusion inh	PAX8 inh HTS	CFTR F508del cor	EWS-Fli inh	FXN GAA850 act
C[C@@H]1CCCCO[C@H](CN(C)S(=O)(=O)c2ccc(Cl)cc2)[C@H](C)CN([C@@H](C)CO)C(=O)c2cc(NC(=O)NC3CCCCC3)ccc2O1	9[16.7 µM]	63*	-4	6	/
COc1ccc(S(=O)(=O)N2c3ccc(F)cc3CCC2C)cc1 (stereo not drawn)	-45	78*	/	41	-1
Cc1ccc(S(=O)(=O)N2CC[C@@H]3[C@H](CO)N(C)c4ccc(-c5ccc(C#N)cc5)cc4[C@@H]32)cc1	/	80*	5	13	/
COc1ccc(C2CC(c3ccccc3)=NN2C(=O)c2ccc(F)cc2)cc1 (stereo not drawn)	-23	7	-4	-8	0
O=S(=O)(c1ccccc1)N1CC[C@@H]2[C@H](CO)Nc3ccc(C#CC4CCCCC4)cc3[C@@H]21	/	/	-1	1	/
CCCCC(=O)OCC(=O)C1(O)Cc2c(O)c3c(c(O)c2C(OC2CC(NC(=O)C(F)(F)F)C(O)C(C)O2)C1)C(=O)c1c(OC)cccc1C3=O (stereo not drawn)	15	-40	3	45	-6
NC(=O)c1ccccc1NC(=O)CSc1nc2ccccc2c(=O)[nH]1	-17	14	-1	3	0

High-throughput results: PubChem, several laboratories
